This note sets out measurements from PubChem BioAssay (NCI).

“And” between values parts separate entries of the source, which are not always exact repeats. Equal entries are not always repeated. This is part of a sample that, as a whole, favours compounds with a hit. Of some 83,000 tested, about 20% had one in any assay.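 Single-dose data. Exposure time 48 hours. Values below 10 considered active.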 The source made the active and inactive calls.

The subject of this test is MDA-MB-468 breast. As to the kind of experiment: NCI-60 one-dose screen, 48 h (100 = growth as untreated, 0 = no growth, -100 = all killed). Particulars: 10 µM unless noted.
Regarding `CCC(O)CC(CC)CO` (stereo not given), the growth is 113% (inactive).

In the case of `COc1cc(/C=C2\C(=O)Nc3ccccc32)cc(OC)c1O`, the growth was 20.4% (inactive).

Consider `O=C1Nc2ccccc2/C1=C\c1c(-c2ccc(F)cc2)nc2ccccn12`, for which the growth is 40.8% (inactive).

As to `COc1ccc(C(=O)/C=C/c2c(C(F)(F)F)nc3ccccn23)cc1OC`, the growth was -59.9% (active).

For the molecule `CCOC(=O)Nc1nc2ccccc2[nH]1`, the growth was 99.4% (inactive) and 26.8% (inactive).

`CCCCCCCCCCCC[n+]1ccccc1` (tested in a mixture with another compound): the growth is -37.6% (active).

With `O=C(/C(=C/c1ccc([N+](=O)[O-])cc1)c1ccccc1)c1ccccc1`, the growth was 51.4% (inactive).

Take `N=C(N)c1ccc(-c2ccc(-c3ccc(Cl)c(Cl)c3)o2)nc1`: the growth was -17% (active).

For the molecule `Nc1n[nH]c(=S)n1-c1ccc(Cl)cc1`, the growth is 97.5% (inactive).

Consider `COc1ccc(Cn2cc3c(c2-c2ccccc2)CCCc2cnoc2-3)cc1`, for which the growth is 47.7% (inactive).

In the case of `CCN(CC)CCNC(=O)c1ccc(NC(C)=O)cc1`, the growth was 111% (inactive).

As to `CN(C)CCN1C(=O)c2cccc3c(/C=C/CN4C(=O)c5cccc6cccc(c56)C4=O)ccc(c23)C1=O`, the growth was 88.9% (inactive).

Turning to `COc1ccc(C2=Cn3c(CCC(=O)c4nc5ccccc5[nH]4)nnc3SC2)cc1`, the growth is 77.4% (inactive).

In the case of `O=C(C[C@]1(O)C(=O)Nc2ccc(Br)cc21)c1ccco1`, the growth was 109% (inactive).

Consider `CC(C)C(=O)Nc1ccc(-c2nc(-c3cccc(O)c3)c(-c3ccnc(Br)c3)[nH]2)cc1`, for which the growth was 15.1% (inactive).

For the molecule `O=[N+]([O-])c1ccc(NS(=O)(=O)c2cc(Cl)ccc2Cl)c2ccccc12`, the growth was 23.6% (inactive).

In the case of `CC(=O)O[C@H]1CC[C@@]2(C)C(=CC[C@@H]3[C@@H]2CC[C@]2(C)C(c4cccnc4)=CC[C@@H]32)C1`, the growth was 26.5% (inactive).

In the case of `O=C1NC(=O)N(Cc2ccccc2)CC1Br` (stereo not given), the growth is 104% (inactive).

For `CC/C=C/C/C=C/C/C=C/C/C=C/C/C=C/C/C=C/CCC(=O)Nc1ccn([C@@H]2O[C@H](CO)[C@@H](O)C2(F)F)c(=O)n1`, the growth is 21.5% (inactive).

As for `COc1cc(/C=N/O)nc(-c2ccccn2)c1`, the growth is -16.9% (active).

For `Cn1cc(-c2csc(-c3ccc(Cl)cc3)n2)c2cccnc21`, the growth was -69.1% [100 µM] (active).

Consider `CC(=O)Nc1ccc(S(=O)(=O)NC2CCCCC2)cc1`, for which the growth is 93.9% (inactive).

`O=C1CSC(=S)N1Cc1cccnc1`: the growth is 47.6% (inactive).

Regarding `CCCCC1CCCC12NC(=O)NC2=O` (stereo not given), the growth is 112% (inactive).

`COC(=O)[C@]12CC[C@@H](C)[C@H](C)[C@@H]1C1=CC[C@@H]3[C@@]4(C)C[C@@H](OC(C)=O)[C@H](OC(C)=O)[C@@](C)(COC(C)=O)[C@@H]4[C@H](O)C[C@@]3(C)[C@]1(C)CC2`: the growth is -6.62% (active).

As to `Cc1cccc(/C=N/Nc2cc(C)c3cccc(C)c3n2)n1`, the growth is 88.7% (inactive).

As for `BrC1=C(Br)C(Br)(Br)C(Br)=C1Br`, the growth is 97.7% (inactive).

`CCOC(=O)c1c(C(=O)c2cn(C)c3ccc(Br)cc23)c(-c2cn(C)c3ccc(Br)cc23)n(NC(=O)OC(C)(C)C)c1C`: the growth is 41.5% [100 µM] (inactive).

As for `COc1cc(C(=O)CCCl)ccc1O`, the growth is 94.7% (inactive).

As for `CC1(C)CC[C@]23CC[C@]4(C)[C@H](CC[C@@H]5[C@@]6(C)C/C(=C/O)C(=O)C(C)(C)[C@@H]6CC[C@]54C)[C@H]2[C@H]1OC3`, the growth was 119% (inactive).

For the molecule `CC(Nc1ncnc2ccc(-c3cnc(N)nc3)cc12)c1ccccc1` (stereo not given), the growth was -28.6% (active).

For `COc1c(C2CC(=O)Nc3c2c(C)nn3-c2nc3ccccc3[nH]2)cc2c(c1OC)OCO2` (stereo not given), the growth was 29.6% (inactive).

`C=CCc1nc2ccccc2s1`: the growth was -14.5% (active).

As to `CCN(CC)CCCCCCCNc1cc(OC)cc2c(C)ccnc12`, the growth is 40.5% (inactive).

As for `Cc1ccc(C(=O)c2ccc(CC(=O)N/N=C/c3ccccc3O)n2C)cc1`, the growth was 81.1% (inactive).

Consider `CC1=CC=C(NC(=O)/C=C/c2ccccc2)CC1Nc1nccc(-c2cccnc2)n1` (stereo not given), for which the growth was 3.07% (active).

Turning to `Cc1cc(N(CCCNc2ccnc3cc(Cl)ccc23)Cc2ccc3c(c2)OCO3)nc(N2CCCCC2)n1`, the growth was -45.2% (active).

Regarding `CCN1CCN(c2ccc(Nc3ncc4ccc5ncn(C(C)C)c5c4n3)nc2)CC1`, the growth is -41.3% (active).

With `COc1cc(NCCCCCNC(C)(C)C)c2ncccc2c1`, the growth was -6.36% (active).

As for `O=C(Nc1ccc(Cl)cc1)c1cc2ccccc2cc1O`, the growth is 21.4% (inactive) and -6.92% (active).
